Drawing on PubChem BioAssay (NCI), this text covers growth inhibition for 19 compounds.

A short description of assay [1]: NCI Yeast Anticancer Drug Screen. Data for the rad50 strain (AID 155).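 Note: 0% = growth of vehicle-only cultures of the same strain.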 Particulars: S. cerevisiae rad50 strain growth inhibition; at 50.0 µM; hits give high values. The procedure, abridged:
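Compounds were tested on a yeast strain with an engineered DNA damage repair alteration; the reported value is growth inhibition normalised to vehicle treatment.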

A short description of assay [2]: NCI Yeast Anticancer Drug Screen. Data for the mec2-1 strain (AID 157). To be noted: S. cerevisiae mec2-1 strain, at 50.0 µM, hits give high values. The procedure, abridged: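 mec2-1 yeast strain, carrying an alteration in DNA damage repair or cell cycle control, was exposed to compounds; growth inhibition was measured relative to vehicle-treated controls.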
The nature of assay [3]: NCI Yeast Anticancer Drug Screen. Data for the sgs1 mgt1 strain (AID 161).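 Note: 0% = growth of cultures given vehicle only.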 Particulars: S. cerevisiae sgs1 mgt1 strain, at 50.0 µM, hits give high values. In a few lines: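 Percent growth inhibition was derived by comparing compound-exposed mutant yeast with vehicle-exposed cultures. The strain carries alterations in DNA damage repair.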
The nature of assay [4]: NCI Yeast Anticancer Drug Screen. Data for the cln2 rad14 strain (AID 165).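 Note: 0% = growth equal to vehicle treated cultures.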 To be noted: S. cerevisiae cln2 rad14 strain, at 50.0 µM, hits give high values. The procedure, abridged:
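Yeast carrying cln2 and rad14 alterations (cell cycle control and DNA damage repair) were exposed to compounds. Growth inhibition was measured against vehicle-treated controls.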

The nature of assay [5]: NCI Yeast Anticancer Drug Screen. Data for the bub3 strain (AID 167). To be noted: S. cerevisiae bub3 mutant strain, at 50.0 µM, hits give high values. In a few lines: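 Growth of a checkpoint-deficient yeast mutant is measured after compound exposure. Values represent inhibition relative to vehicle.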
The nature of assay [6]: NCI Yeast Anticancer Drug Screen. Data for the mlh1 rad18 strain (AID 175). Particulars: S. cerevisiae mlh1 rad18 strain growth inhibition; at 50.0 µM; hits give high values. In a few lines: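 Growth inhibition of the yeast strain was measured after compound exposure and expressed relative to vehicle-treated controls. The strain carries defined defects in DNA damage repair.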

This is part of a sample that, as a whole, favours compounds with a hit. Of some 79,000 tested, about 15% had one in any assay. Unmarked numbers belong to inactive results. Calls of active or inactive are those of the source. Cut-off read from the data, not from the text of the source: active = growth inhibition above about 70%; inactive = the rest.

Regarding `CCCCCCCCCCCCCCCC(=O)NCC(=O)NC1C(CO)OC(Nc2ncnc3nc[nH]c23)C(O)C1O` (centres undefined), the growth inhibition was 61.8% in assay [1]; 19% in assay [2]; 82.7% (active) in assay [3]; 14.7% in assay [4]; 76.2% (active) in assay [5]; -11.7% in assay [6].
In the case of `CC(=O)Nc1ccc(S(=O)(=O)N/N=C(\C)c2csc3ccccc23)cc1`, the growth inhibition in assay [1] is -2.7%; in assay [2], -5.25%; in assay [3], -19.9%; in assay [4], -16.1%; in assay [5], -4.05%; in assay [6] it was 0.15%.
As for `O=c1[nH]c(-c2ccccc2)c(-c2ccccc2)nc1Cl`, the growth inhibition in assay [1] was 6.35%; in assay [2], 1.8%; in assay [3] it was 6.5%; in assay [4] it was -11.7%; in assay [5], -19.1%; in assay [6], 18.1%.
Turning to `CCCCCCCCCCCCCCCC(=O)Oc1ccc(C(=S)N2CCOCC2)cc1`, the growth inhibition is 20.8% in assay [1]; 1.25% in assay [2]; 2.4% in assay [3]; 2.9% in assay [4]; 5.05% in assay [5]; 13.9% in assay [6].
As to `CC(C)(C(=O)Cc1ccccc1)c1ccccc1`, the growth inhibition was -29.5% in assay [1]; -21.4% in assay [2]; -10.2% in assay [3]; 31.1% in assay [4]; 0.2% in assay [5]; -11.3% in assay [6].
Take `CN1CCc2c1nc(-c1ccccc1)c1c2N(C)CC1`: the growth inhibition in assay [1] is 2.2%; in assay [2], -11%; in assay [3], -6.4%; in assay [4] it was 9.65%; in assay [5], -18.2%; in assay [6] it was -1.5%.
In the case of `COC(=O)/C=C/c1cccc([N+](=O)[O-])c1`, the growth inhibition in assay [1] was -3.55%; in assay [2] it was -2.25%; in assay [3] it was 20.7%; in assay [4] it was -48.8%; in assay [5], -0.7%; in assay [6], -18.3%.
Regarding `CC1=C(C)C2(C)C(C)C2(C)C1C` (centres undefined), the growth inhibition is -5.8% in assay [1]; -13.3% in assay [2]; 17.9% in assay [3]; 20.6% in assay [4]; 35% in assay [5]; -1.7% in assay [6].
Regarding `CC(=O)Oc1ccccc1C(OC(C)=O)OC(C)=O`, the growth inhibition in assay [1] was 31.8%; in assay [2] it was 5.2%; in assay [3] it was 12.5%; in assay [4], -20.1%; in assay [5], 2.05%; in assay [6], 34.4%.
For the compound `Ic1ccc([I+]c2ccc(I)cc2)cc1`, the growth inhibition in assay [1] was 94.4% (active); in assay [2] it was 94.2% (active); in assay [3] it was 97% (active); in assay [4], 93.5% (active); in assay [5], 94.3% (active); in assay [6] it was 90.8% (active).
As for `NC(N)=NC(N)=Nc1ccccc1`, the growth inhibition in assay [1] is -15.9%; in assay [2], 14.8%; in assay [3] it was -1.8%; in assay [4] it was -5.9%; in assay [5], 1.15%; in assay [6], 11.6%.
Regarding `ClC/C(=N\N1CCCCCC1)c1ccccc1`, the growth inhibition in assay [1] is -7.8%; in assay [2], -4.05%; in assay [3], -4.75%; in assay [4] it was -10.2%; in assay [5], -1.6%; in assay [6], 2.2%.
Turning to `C=CCSC(=S)Nc1nc2ccc(C)cc2s1`, the growth inhibition in assay [1] was -19.9%; in assay [2], 4.75%; in assay [3], 0.25%; in assay [4] it was 0.2%; in assay [5], -2.05%; in assay [6] it was 2.1%.
`CC(C)(C)N(OC(=O)c1ccccc1)C(=O)c1ccccc1`: the growth inhibition in assay [1] is 3.25%; in assay [2], 4.35%; in assay [3], 0.4%; in assay [4], 5.45%; in assay [5] it was 0.6%; in assay [6], 14.4%.
On to `O=C1CC(c2ccccc2)=NCCN1`, for which the growth inhibition in assay [1] was -9.2%; in assay [2], 16.2%; in assay [3], 11.9%; in assay [4], -3.55%; in assay [5], -19.4%; in assay [6] it was -7.25%.
Take `C=C1CC[C@H]2C(C)=CC[C@@H]3[C@H](OC(=O)[C@H]3CN(C)C)[C@@H]12`: the growth inhibition in assay [1] was 8.05%; in assay [2] it was -4.45%; in assay [3] it was 1.5%; in assay [4] it was 32.7%; in assay [5] it was 26.4%; in assay [6] it was 16.2%.
Consider `COc1cccc(C(C#N)c2cnc3ccccc3n2)c1` (centres undefined), for which the growth inhibition in assay [1] is 27.4%; in assay [2], 14.6%; in assay [3], 10.1%; in assay [4] it was 33.2%; in assay [5], 37.1%; in assay [6] it was 27.4%.
On to `CCOC(=O)Oc1ccc(C(=O)Oc2ccccc2)cc1OC`, for which the growth inhibition in assay [1] is 18.1%; in assay [2], 4.1%; in assay [3], 12.9%; in assay [4], -48.8%; in assay [5], 42.1%; in assay [6], 10%.
Consider `O=C1N=C(C=c2ccc(=Cc3[nH]c(=O)[nH]c3O)cc2)C(=O)N1`, for which the growth inhibition in assay [1] was -5.95%; in assay [2], -11.4%; in assay [3], -14.9%; in assay [4], 13.9%; in assay [5] it was 8.35%; in assay [6], 5.7%.
